hgDAF12 agonist: hgDAF-12 agonism, primary luciferase screen. AID 687014. hit rate 1.8% among 370,000. HEK293 GAL4-hgDAF12 UAS-luciferase reporter, agonist luminescence; normalized to butyrate control. activation, % at 6.8 µM;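 active = activation above a cutoff set at the mean of all screened compounds plus 3 SD, cut at about 10% in these data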;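 also: 0% = DMSO wells and 100% = sodium butyrate wells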
hcDAF-12 act: activators of H. contortus DAF-12 nuclear receptor. HEK293 hcDAF-12 lit1-tk-luc reporter, luminescence; 0% DMSO, 100% Δ7-dafachronic acid. activation, % at 6.8 µM. hit rate 1.4% among 370,000;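 active = activation above the mean of all tested compounds plus 3 SD, cut at about 5.5% in these data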;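 also: 100% = response to 3 µM Δ7-dafachronic acid high control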
DAX1 inh-1: DAX1 (NR0B1) inhibition, primary screen. HEK293T StAR-luciferase reporter, SF-1/DAX-1 repression relief. hit rate 1.1% among 370,000. inhibition, % at 6.8 µM;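 active = inhibition above the mean over all tested compounds plus 3 SD, cut at about 3.6% in these data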;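 also: 0% = DAX-1 cells with DMSO and 100% = cells lacking DAX-1 with DMSO; higher inhibition means more luminescence from relief of DAX-1 repression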
ssDAF-12 act: S. stercoralis DAF-12 activation, primary screen | HEK293 ssDAF-12/GRIP1 lit1-tk-luc reporter, luminescence; % of 3 µM dafachronic acid response | AID 652126 | activation, % at 6.8 µM | hit rate 1% among 370,000;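 active = activation above the mean over all tested compounds plus 3 SD, cut at about 0.9% in these data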;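 also: 0% = DMSO-only wells and 100% = 3 µM delta7-dafachronic acid wells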
DAX1 inh-2: inhibitors of human orphan nuclear receptor DAX1 (NR0B1) | HEK293 Gal4-DAX1 luciferase reporter, luminescence | inhibition, % at 6.75 µM | hit rate 0.99% among 340,000 | AID 504766;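 active = inhibition above the mean over all tested compounds plus 3 SD, cut at about 4.2% in these data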;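 also: 0% = DAX1-transfected cells with DMSO and 100% = empty-vector control cells with DMSO; inhibition shows as a rise in luminescence from relieved DAX1 repression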
AHR activator: activates the human aryl hydrocarbon receptor | P35869 | hit rate 2.5% among 320,000 | AHR-responsive luciferase reporter cells, luminescence | activation, % at 5 µM; in the data active = activation above about 47%;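 also: 0% = vehicle wells and 100% = reference agonist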
Target sequence (P35869 whole entry, looked up): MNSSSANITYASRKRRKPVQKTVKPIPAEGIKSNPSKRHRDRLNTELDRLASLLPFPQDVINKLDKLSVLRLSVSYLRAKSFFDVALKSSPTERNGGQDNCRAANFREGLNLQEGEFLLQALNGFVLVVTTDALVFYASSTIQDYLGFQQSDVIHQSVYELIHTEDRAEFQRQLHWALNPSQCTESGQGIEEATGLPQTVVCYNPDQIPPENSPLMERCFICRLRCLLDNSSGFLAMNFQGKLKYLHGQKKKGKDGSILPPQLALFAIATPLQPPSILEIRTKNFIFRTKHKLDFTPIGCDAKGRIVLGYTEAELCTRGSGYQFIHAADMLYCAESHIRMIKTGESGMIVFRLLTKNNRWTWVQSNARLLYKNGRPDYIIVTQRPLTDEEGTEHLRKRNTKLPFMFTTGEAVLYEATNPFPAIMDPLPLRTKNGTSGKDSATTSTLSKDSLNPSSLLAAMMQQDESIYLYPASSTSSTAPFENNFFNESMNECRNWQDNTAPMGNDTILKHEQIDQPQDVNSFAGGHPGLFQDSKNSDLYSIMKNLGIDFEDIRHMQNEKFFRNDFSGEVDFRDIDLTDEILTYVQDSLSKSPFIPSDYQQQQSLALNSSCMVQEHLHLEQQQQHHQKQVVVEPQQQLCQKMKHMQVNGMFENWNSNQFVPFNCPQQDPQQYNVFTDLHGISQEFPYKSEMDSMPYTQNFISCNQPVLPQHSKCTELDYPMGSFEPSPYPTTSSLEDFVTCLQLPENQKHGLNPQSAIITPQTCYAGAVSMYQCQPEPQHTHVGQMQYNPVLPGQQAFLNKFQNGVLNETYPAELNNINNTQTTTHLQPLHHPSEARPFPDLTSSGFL
An asterisk follows results filed as active; . = no result given. Hits are enriched below; roughly 5.7% of the tested compounds scored in any of these assays.

SMILES	hgDAF12 agonist	hcDAF-12 act	DAX1 inh-1	ssDAF-12 act	DAX1 inh-2	AHR activator
CN(C)CCSc1nnc2[nH]c3ccccc3c2n1	3	3	1	1.1*	0	12
CCN(CC(=O)Nc1ccc2c(c1)OCCO2)C(=O)/C=C/c1cccc(OC)c1OC	5	1	2	0	2	12
O=C(NC1CCCCC1)C(c1ccnc2ccccc12)n1c(=O)c(-c2ccco2)nc2ccccc21 (centres undefined)	4	2	2	1.1*	.	.
O=C(Cn1cncn1)N/N=C/c1cccc2ccccc12	-3	1	-1	-1	-1	70*
Cc1ccc(Cn2cccc(-c3nc4ccccc4s3)c2=O)cc1	8	2	1	0	3	9
O=C(C#Cc1ccccc1)Nc1ccccc1F	11*	0	0	-1	2	-2
COC(=O)Nc1ccc(S(=O)(=O)N2CCC(C(=O)N3CCC(C)CC3)CC2)cc1	-1	1	0	0	-1	-1
COc1cccc(NC(=O)Nc2ccc(Cc3ccncc3)cc2)c1	9	-2	0	-1	-1	5
CC(=O)Nc1ccc2c(c1)C(=Nc1ccccc1)c1ccccc1-2	2	-2	-1	-1	1	.
Oc1ccc(/C=N/Nc2cc(N3CCCC3)nc(N3CCCC3)n2)cc1	-1	-3	0	-1	1	3
c1ccc(OCc2nn3c(-c4n[nH]c5c4CCC5)nnc3s2)cc1	-2	0	0	-1	-1	68*
Clc1cccc(/C=N/Nc2nnc(Cl)c3ccccc23)c1	1	4	0	1	-1	50*
Cc1cccc2sc(NC(=O)c3cc(S(=O)(=O)N(C)C)ccc3N3CCCC3)nc12	3	1	0	-1	0	10
COc1ccccc1C(=O)NNC(=O)c1cccc(C)c1	8	5	1	1.1*	2	26
Cc1cccc(OCC(=O)N/N=C/c2cn[nH]c2-c2ccc(Cl)c(Cl)c2)c1	-1	-2	-1	-1	0	47*
Cc1cccc(NC(=O)C2C3CCCCC32)c1 (centres undefined)	4	0	0	-1	5.5*	.
O=C(Nc1nc(-c2ccc(Br)cc2)cs1)c1cccnc1	1	-3	0	-2	0	9
O=C(NCCO)c1nc2ccccc2s1	1	4	0	1.0*	0	6
COc1ccc(Nc2ccc([N+](=O)[O-])cn2)cc1	5	1	1	-1	2	4
CCCCc1ccc(Nc2ncccc2C#N)cc1	8	5.8*	1	1	1	21
COc1ccc(/C=N/S(=O)(=O)c2cccs2)cc1	1	-1	0	3.0*	0	2
Cc1nc2ccc(C(=O)Nc3ccc(N(C)C)cc3)cc2s1	-6	-4	0	-2	-3	-12
CCC(C)(C)C(=O)Nc1nnc(CCc2ccccc2)s1	11*	5	1	1	4.7*	6
COc1ccc(OC)c(NC(=O)CCNC(=O)Cn2cnc3ccccc3c2=O)c1	-1	-1	0	-1	1	-1
Nc1nc(NCC2CCCO2)nc(Nc2ccc(Cl)cc2)c1[N+](=O)[O-] (centres undefined)	-2	1	-1	0	0	68*
SMILES	hgDAF12 agonist	hcDAF-12 act	DAX1 inh-1	ssDAF-12 act	DAX1 inh-2	AHR activator
COCCNC(=O)Cn1nc(-c2ccc(Cl)cc2)c2ccccc2c1=O	-2	2	2	11*	2	11
Cc1ccc(O)c(NC(=S)NC(=O)/C=C/c2ccco2)c1	12*	4	-1	0	0	22
Cc1ccc2c(c1)Oc1ccccc1C=C2C(=O)O	-1	1	1	-1	4.3*	0
COc1ccc(C2C(C#N)=C(C)NC3=C2C(=O)c2ccccc23)cc1 (centres undefined)	-1	2	0	-1	-1	3
CC(=O)N1CCN(C(=O)c2cc3c(s2)CCC(C)C3)CC1 (centres undefined)	6	0	3.9*	1.0*	2	.
CCCCNC(=O)CO/N=C(\C)c1cc2ccccc2o1	5	5	1	-1	-1	4

Assay outcomes deposited in PubChem BioAssay by The Scripps Research Institute Molecular Screening Center.
